Screening data deposited in PubChem by several laboratories.
In the library only some 2.1% were active in any assay of this set; here they are far more common.
KLF5 inhibitor: KLF5 expression inhibitors, primary screen, DLD-1 cells, luminescence. DLD-1 KLF5 promoter-luciferase reporter. inhibition, % at 5 µM. actives 0.23% (n = 290,000);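 active = inhibition above a per-plate limit of that plate's mean compound inhibition plus 3 SD, cut at about 60% in these data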;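 also: 0% = DMSO wells and 100% = LY294002 at 200 µM; higher means less KLF5 promoter-driven luciferase light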
BaF3 tox: parental Ba/F3 cell viability inhibition, counter-screen for JAK2V617F inhibitor project, murine pro-B, CellTiter-Glo luminescence | AID 1486, 2009 | actives 1.1% (n = 220,000) | inhibition, % at 5.6 µM | CellTiter-Glo ATP luminescence;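 active = inhibition above a per-campaign cutoff, the mean inhibition of all tested compounds plus 3 SD, cut at about 27% in these data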;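 also: 0% = DMSO wells and 100% = JAK Inhibitor I control wells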
APP 5UTR inh: inhibitors of APP translation via 5'UTR reporter, primary screen, APP 5'UTR luciferase, SH-SY5Y cells; SH-SY5Y APP 5'UTR-luciferase reporter, luminescence; inhibition, % at 2 µM; actives 0.82% (n = 190,000);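 active = inhibition above a set limit, derived from the sample mean plus 3 SD, cut at about 45% in these data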
Ba/F3 V617F tox: reduced viability of JAK2V617F-dependent Ba/F3 cells, primary screen, JAK2V617F inhibitor project, cell-based, Ba/F3 EpoR-JAK2V617F, luminescence; ATP luminescence; inhibition, % at 5.6 µM; actives 1.1% (n = 220,000);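 active = inhibition above the campaign mean plus 3 SD over all tested compounds, cut at about 24% in these data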;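 also: cytokine-independent growth of Ba/F3 cells driven by EpoR plus mutant JAK2; 0% = DMSO-treated cells and 100% = JAK inhibitor I control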
IEC-6 cytotox: cytotoxicity in IEC-6 intestinal epithelial cells, primary screen, cytotoxicity control for KLF5 inhibitor project, cell-based, luminescence. IEC-6 cytotoxicity, luminescence viability. inhibition, % at 5 µM. actives 0.78% (n = 290,000). AID 1825, 2009; in the data active = inhibition above about 22%;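 also: 0% = plate median of test compound wells and 100% = cytotoxic reference compound wells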
aSyn 5UTR inh: MLPCN primary screen, SNCA 5' untranslated region | alpha-synuclein 5'UTR reporter, inhibitor activity | inhibition, % (tested at 7.5 µM) | actives 0.82% (n = 300,000) | AID 1813, 2009; in the data active = inhibition above about 60%;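 also: H4 neuroglioblastoma cells stably carrying SNCA 5'UTR luciferase fusion; 0% = DMSO wells and 100% = positive control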
* = called active by the depositor; nt = not tested or not shown.

SMILES	KLF5 inhibitor	BaF3 tox	APP 5UTR inh	Ba/F3 V617F tox	IEC-6 cytotox	aSyn 5UTR inh
O=C(COc1ccc(S(=O)(=O)Nc2ccccc2)cc1)NCc1ccncc1	-3	54*	14	-5	-5	38
COc1ccc(-n2c(O)c(/C=N/Nc3nc(C)cc(C)n3)c3ccccc3c2=O)cc1OC	1	-3	33	-3	-3	120*
CCOC(=O)c1[nH]cnc1N=Nc1c(O)ccc2ccccc12	-39	6	52*	0	-5	91*
O=[N+]([O-])c1ccc(/C=N/N=C/c2ccc([N+](=O)[O-])o2)o1	-46	-2	94*	3	5	nt
O=C(CN(c1ccc(Cl)cc1)S(=O)(=O)c1ccc(Cl)c([N+](=O)[O-])c1)NCCc1ccccc1	-7	9	10	0	-1	106*
O=C(O)c1ccc(CSc2nnc(-c3cccnc3)n2-c2ccc(Br)cc2)cc1	-3	5	6	1	1	-21
CN1/C(=C\C(=O)Nc2ccc(Br)cc2)C(C)(C)c2ccccc21	-12	3	-1	-1	-11	14
CC(C)CCn1nc(C(=O)Nc2nc3c(s2)CCCC3)c2ccccc2c1=O	-19	2	7	-3	9	68*
COc1ccccc1NC(=O)C(=O)/C=C(\O)c1ccccc1	-42	0	nt	-1	-1	-131
Cc1nn(C)c(C)c1CN(C)S(=O)(=O)c1ccc2ccccc2c1	-23	46*	47*	46*	14	nt
O=C(NC(Cc1ccccc1)C(=O)O)/C(=C/c1ccc(Cl)cc1)NC(=O)c1ccccc1 (stereo unspecified)	11	37*	-1	1	-5	-18
COc1ccc2oc(=O)c(-c3csc(Nc4ccc(O)cc4)n3)cc2c1	-52	28*	8	60*	5	-70
CCOc1ccc(CCNC(=O)CCNS(=O)(=O)c2ccc3c(c2)CCN3C(C)=O)cc1OCC	-22	nt	nt	nt	-3	13
O=C1/C(=C/c2ccccc2)CCCc2ccccc21	-10	6	-71	1	-5	-24
CC(C)Cn1c(=O)c(C(=O)Nc2cnccn2)c(O)c2ccccc21	-2	0	0	-2	-1	-3
O=C(N1CCOCC1)N1CCN(C(=O)N(c2ccccc2)c2ccccc2)CC1	-14	1	57*	-2	-2	24
O=C(N1CCN(c2ccccn2)CC1)N1c2ccccc2Sc2ccccc21	19	76*	94*	71*	17	3
CCOCCCNC(=S)NCCCNc1nc2c(C)cc(C)cc2cc1C#N	-17	6	11	4	-1	nt
CC1CCCN(S(=O)(=O)c2ccc(C(=O)Nc3nnc(-c4ccccc4Cl)o3)cc2)C1 (stereo unspecified)	-20	-1	-16	-4	-1	78*
CC(=O)NC(CC(=O)N1CCN(C(C)=O)CC1)c1ccccc1 (stereo unspecified)	12	nt	nt	nt	7	12
COc1ccc(C(=O)/C=C/C(=O)N(CC(=O)NC2CCCCC2)Cc2ccccc2)c(O)c1	-38	7	73*	-2	-5	67*
CCOc1ccccc1CNC(=O)c1cc2oc3ccccc3c2n1CC	-22	2	nt	-4	-1	66*
COc1ccc(-c2nnc(NC(=O)c3ccc(S(=O)(=O)N4CCc5ccccc5C4)cc3)o2)cc1	-21	9	4	6	-7	73*
CCOc1ccccc1C(=O)NC(C(=O)Nc1cccc(S(N)(=O)=O)c1)C(C)C (stereo unspecified)	-16	2	-6	-1	4	-1
CC(=O)Nc1ccc(S(=O)(=O)Oc2ccc3c(c2)C(C)=CC(C)(C)N3)cc1	-8	73*	27	80*	33*	9
SMILES	KLF5 inhibitor	BaF3 tox	APP 5UTR inh	Ba/F3 V617F tox	IEC-6 cytotox	aSyn 5UTR inh
CCCCc1ccc(NC(=O)CSC2=C(C#N)C(c3ccco3)C3=C(CCCC3=O)N2)cc1 (stereo unspecified)	-22	5	11	-1	-6	24
Cc1nn(-c2ccccc2Cl)c(Cl)c1/C=N/Nc1cccc(C(=O)O)c1	-140	4	-3	-3	-8	103*
CCOC(=O)C(C)Oc1cccc2c(=O)n(CC(=O)NCCc3ccccc3)ccc12 (stereo unspecified)	6	4	nt	2	-1	-17
O=C(CCSc1ccc(Br)cc1)Nc1cccnc1	-9	0	-14	-4	-4	-18
CCCCN1C2=NC(c3ccccc3)CN2c2ccccc21 (stereo unspecified)	nt	nt	nt	nt	nt	-4
CCO[C@H]1OC(C(=O)NCc2nc3ccccc3[nH]2)=C[C@@H](c2ccc3c(c2)OCO3)[C@@H]1CCCO	nt	nt	nt	nt	nt	-12
COc1ccc(C(=O)Nn2c(SCC(=O)NCc3ccco3)nc3ccccc3c2=O)cc1	-80	10	-77	4	6	81*
Cc1ccccc1/C=N/NC(=O)Cn1nnc(N)n1	9	9	2	1	6	-21
